For assay [1], the system named is Vero E6 infected with SARS-CoV-2. In words: inhibition of SARS-CoV-2 cytopathic effect; higher = more antiviral protection, active = above 15. The note with it: 48 h. (Damage to the host cells serves as the signal in cytopathic effect assays.)
The test system is the same in assay [2]. Put plainly: morphology score (similarity to uninfected cells); higher = more like uninfected cells. As to conditions: 24 h.
The test system is the same in assay [3]. Put plainly: SARS-CoV-2 infection rate relative to infected DMSO; higher = more infection, active = 60 or less. The note with it: 24 h.

Molecules are shown by their SMILES.

Experimental findings from the supplement of paper PMC13380429 are described below.

As to `CCCn1c(=O)c(C)cn2nc(N)nc12`, the “inhibition of SARS-CoV-2 cytopathic effect” value (“inhibition” for short) in assay [1] (1 nM) was 3.43% (inactive); in assay [1] (8.33 nM), 2.31% (inactive); in assay [1] (100 nM) it was -0.1% (inactive); in assay [1] (833.33 nM) it was 2.28% (inactive); in assay [1] (10000 nM), -2.15% (inactive).

Consider `CCC1=C(C)CN(C(=O)NCCc2ccc(S(=O)(=O)NC(=O)N[C@H]3CC[C@H](C)CC3)cc2)C1=O` [glimepiride], for which the “inhibition” value in assay [1] (1 nM) was -3.26% (inactive); in assay [1] (8.33 nM), -2.65% (inactive); in assay [1] (100 nM) it was -2.4% (inactive).

In the case of `CC1(C)S[C@@H]2[C@H](NC(=O)COc3ccccc3)C(=O)N2[C@H]1C(=O)O` [penicillin-v-potassium], the “inhibition” value in assay [1] (1 nM) is -0.76% (inactive); in assay [1] (8.33 nM) it was 1.87% (inactive); in assay [1] (100 nM) it was -1.93% (inactive); in assay [1] (833.33 nM), 1.76% (inactive); in assay [1] (10000 nM), 0.08% (inactive).

With `C[N+](C)(C)CC(=O)O` [betaine] (10 µM), in assay [2], the morphology score stood at 0.11. Besides, the SARS-CoV-2 infection rate in assay [3] was 102% (inactive).

With `C[C@H](CCC(=O)NCCS(=O)(=O)O)[C@H]1CC[C@H]2[C@@H]3[C@H](O)C[C@@H]4C[C@H](O)CC[C@]4(C)[C@H]3C[C@H](O)[C@]12C` [taurocholate], the “inhibition” value in assay [1] (1 nM) is -8.93% (inactive); in assay [1] (8.33 nM), -4.1% (inactive); in assay [1] (100 nM) it was -6.72% (inactive); in assay [1] (833.33 nM), -7.82% (inactive); in assay [1] (10000 nM), -8.38% (inactive).

With `Nc1sc2c(c1C(=O)c1ccc(Cl)cc1)CCCC2`, the “inhibition” value in assay [1] (1 nM) was -0.5% (inactive); in assay [1] (8.33 nM), 3.31% (inactive); in assay [1] (100 nM), 0.38% (inactive).

For the compound `C=C[C@]1(C)CC[C@@H](C(=C)C)C[C@H]1C(=C)C` [beta-elemene], the “inhibition” value in assay [1] (1 nM) is 2.14% (inactive); in assay [1] (8.33 nM) it was 1.03% (inactive); in assay [1] (100 nM), 0.39% (inactive); in assay [1] (833.33 nM) it was 0.7% (inactive); in assay [1] (10000 nM) it was 0.82% (inactive).

Regarding `CN[C@H](CC(C)C)C(=O)N[C@H]1C(=O)N[C@@H](CC(N)=O)C(=O)N[C@H]2C(=O)N[C@H]3C(=O)N[C@H](C(=O)N[C@H](C(=O)O)c4cc(O)cc(O)c4-c4cc3ccc4O)[C@H](O[C@H]3C[C@](C)(N)[C@@H](O)[C@H](C)O3)c3ccc(c(Cl)c3)Oc3cc2cc(c3O[C@@H]2O[C@H](CO)[C@@H](O)[C@H](O)[C@H]2O[C@H]2C[C@](C)(NCc3ccc(-c4ccc(Cl)cc4)cc3)[C@@H](O)[C@H](C)O2)Oc2ccc(cc2Cl)[C@H]1O` [oritavancin] (10 µM), the morphology score in assay [2] was found to be 0.0399. In addition, in assay [3], the SARS-CoV-2 infection rate is 92% (inactive).

Consider `CN(C)c1ccccc1CN1CCCN(Cc2ccccc2N(C)C)C1c1ccncc1`, for which the “inhibition” value in assay [1] (1 nM) was 0.09% (inactive); in assay [1] (8.33 nM), 1.84% (inactive); in assay [1] (100 nM), 0.14% (inactive); in assay [1] (833.33 nM), 0.48% (inactive); in assay [1] (10000 nM), 21% (active).

In assay [2], `C[C@H](NC(=O)[C@@H](O)c1cc(F)cc(F)c1)C(=O)N[C@@H]1C(=O)N(C)c2ccccc2-c2ccccc21` (10 µM) came in with a morphology score of 0.165. Also, the SARS-CoV-2 infection rate in assay [3] was 101% (inactive).

Consider `CC(O)Cn1cnc2c1c(=O)n(C)c(=O)n2C` (stereo not drawn) [Proxyphylline] (10 µM), for which the morphology score in assay [2] turned out to be 0.074. Besides, the SARS-CoV-2 infection rate in assay [3] is 97% (inactive).

On to `Cc1ccccc1C(c1ccccc1C)N1C2CCC1CC(O)(c1ccccc1)C2` (stereo not drawn) (10 µM), for which the morphology score in assay [2] was 0.307. Further, the SARS-CoV-2 infection rate in assay [3] is 85% (inactive).

On to `CC[C@@H]1C(=O)N(C)c2cnc(Nc3ccc(C(=O)NC4CCN(C)CC4)cc3OC)nc2N1C1CCCC1` (10 µM), for which the morphology score in assay [2] is -0.305. In assay [3], the SARS-CoV-2 infection rate was 104% (inactive).

In the case of `COc1ccc2c(c1)C(=O)N(CCc1ccc(S(=O)(=O)NC(=O)NC3CCCCC3)cc1)C(=O)C2(C)C` [gliquidone], the “inhibition” value in assay [1] (1 nM) is -1.78% (inactive); in assay [1] (8.33 nM), 2.65% (inactive); in assay [1] (100 nM), 2.68% (inactive); in assay [1] (833.33 nM) it was -0.14% (inactive); in assay [1] (10000 nM) it was -0.29% (inactive).

In the case of `O=C(O)Cc1ccc(CCNS(=O)(=O)c2ccc(Cl)cc2)cc1` [daltroban], the “inhibition” value in assay [1] (1 nM) is -0.21% (inactive); in assay [1] (8.33 nM), 3.04% (inactive); in assay [1] (100 nM), -1.18% (inactive); in assay [1] (833.33 nM), -0.76% (inactive); in assay [1] (10000 nM), 1.78% (inactive).

As for `O=C(NS(=O)(=O)c1ccc(Br)s1)c1ccc(Cl)cc1Cl` [tasisulam], the “inhibition” value in assay [1] (1 nM) was -0.54% (inactive); in assay [1] (8.33 nM), 5.25% (inactive); in assay [1] (100 nM), 0.94% (inactive); in assay [1] (833.33 nM) it was -0.93% (inactive); in assay [1] (10000 nM), 4.37% (inactive).

As for `N=C(N)NC(=O)Cc1c(Cl)cccc1Cl` [guanfacine], the “inhibition” value was 3.14% (inactive) in assay [1] (1 nM); 4.91% (inactive) in assay [1] (8.33 nM); -3.11% (inactive) in assay [1] (100 nM); 1.89% (inactive) in assay [1] (833.33 nM); -0.42% (inactive) in assay [1] (10000 nM).

For the compound `O=C(Nc1ccccc1)Nc1ccc(-c2ccc(C(=O)[C@@H]3CCC[C@@H]3C(=O)O)cc2)cc1`, the “inhibition” value is -1.33% (inactive) in assay [1] (1 nM); 1.31% (inactive) in assay [1] (8.33 nM); 3.77% (inactive) in assay [1] (100 nM); 1.06% (inactive) in assay [1] (833.33 nM); -1.53% (inactive) in assay [1] (10000 nM).
